Assay results taken from PubChem BioAssay (NCATS).
Unmarked numbers belong to inactive results. Records with an inconclusive call do not appear. A call without a number means that no potency is given here. Activity calls are given as the source filed them. Unless noted, calls come from the whole dose curve; as a rule, active = well fitted curve in the direction sought with a large enough effect; inconclusive = small, poorly fitted or top-dose-only effect, or another doubt; inactive = no such curve, though single readings can be large; an effect the other way counts as inactive or inconclusive.

Key:
[1] = target: Protein phosphatase 1D (Homo sapiens) (UniProt O15297); assay: Rhodamine-PBP qHTS Assay for Modulators of WT P53-Induced Phosphatase 1 (WIP1) (AID 1347425)
Sequence of Protein phosphatase 1D (Homo sapiens) (O15297 whole entry, looked up): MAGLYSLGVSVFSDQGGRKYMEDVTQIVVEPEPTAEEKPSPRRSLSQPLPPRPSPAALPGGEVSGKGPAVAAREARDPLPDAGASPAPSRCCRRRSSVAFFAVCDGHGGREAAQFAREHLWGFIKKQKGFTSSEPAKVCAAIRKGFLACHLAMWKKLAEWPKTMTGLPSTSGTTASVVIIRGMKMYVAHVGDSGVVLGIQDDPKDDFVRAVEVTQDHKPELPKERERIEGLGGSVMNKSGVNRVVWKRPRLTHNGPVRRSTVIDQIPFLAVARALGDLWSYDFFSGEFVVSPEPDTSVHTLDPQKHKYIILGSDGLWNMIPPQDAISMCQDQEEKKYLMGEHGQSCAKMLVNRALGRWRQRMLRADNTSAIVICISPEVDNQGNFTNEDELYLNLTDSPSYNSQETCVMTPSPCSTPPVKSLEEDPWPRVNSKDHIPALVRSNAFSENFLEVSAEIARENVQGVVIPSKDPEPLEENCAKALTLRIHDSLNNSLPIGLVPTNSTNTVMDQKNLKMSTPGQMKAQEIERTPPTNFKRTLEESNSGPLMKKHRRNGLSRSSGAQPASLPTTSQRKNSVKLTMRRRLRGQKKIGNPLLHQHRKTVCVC
Method in brief: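 5 nM WIP1 + 10 uM Rh-PBP, 50 mM Tris pH 7.5, 30 mM MgCl2, 1 mM TCEP, 0.1 mM EGTA, BSA; cpds pinned, 1 hr RT; + 10 uM phosphopeptide; fluorescence 1-min reads x 11 min; delta = f1 - f0.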

[2] = Validation qHTS assay for inhibitors of Activation Induced Cytidine Deaminase (AID): UDG Counterscreen signal (AID 1347427)
Method in brief: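 Fluorescence at 560 nm excitation, 665 nm emission reports UDG signal after 250 mM NaOH (2x) addition and 30 min. Enzymes (AID 1 uM, UDG 2 U/mL, at 4/3x) preincubated 10 min with compound, then 4 h with 4x 250 nM DJC20/DJC23 substrate at room temperature.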

[3] = target: Single-stranded DNA cytosine deaminase (Homo sapiens) (UniProt Q9GZX7); assay: Validation qHTS assay for inhibitors of Activation Induced Cytidine Deaminase (AID): AID signal (AID 1347429)
Sequence of Single-stranded DNA cytosine deaminase (Homo sapiens) (Q9GZX7 whole entry, looked up): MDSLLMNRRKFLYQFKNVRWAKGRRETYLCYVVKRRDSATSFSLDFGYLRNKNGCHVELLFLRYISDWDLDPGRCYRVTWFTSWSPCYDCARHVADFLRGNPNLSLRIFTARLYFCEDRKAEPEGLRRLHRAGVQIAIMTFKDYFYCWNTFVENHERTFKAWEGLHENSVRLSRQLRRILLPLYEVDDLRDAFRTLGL
Method in brief: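 Compounds (up to 114 uM final) are tested against AID plus UDG using DJC20/DJC23 FRET substrate. Reactions incubate 4 hr at room temperature, receive NaOH for 30 min, and are read at Ex 540/Em 590 nm.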

[4] = Primary qHTS for inhibitors of La Crosse Virus (LACV) - induced cell death in SH-SY5Y cells (AID 1508616); note: potency is the fitted concentration of half-maximal effect
Method in brief: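 Screening measures cell viability in LACV-infected SH-SY5Y cultures. Compound was added before virus (0.01 MOI), and ATP was detected by luminescence 6 days later.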

[5] = Primary qHTS for inhibitors of SARS-S pseudo-typed particle cell entry (AID 1479145; calls by dose curve; note: nearly all actives have a fitted effect of over 45% in size; note: potency is the fitted concentration of half-maximal effect)
[6] = Primary qHTS for Huh7 cytotoxicity: counterscreen for inhibitors of MERS-S pseudotyped particle cell entry (AID 1479147; calls by dose curve)
[7] = Primary qHTS for inhibitors of MERS-S pseudo-typed particle cell entry (AID 1479149; calls by dose curve; note: nearly all actives have a fitted effect of over 60% in size)
[8] = Primary qHTS for Vero E6 cytotoxicity: counterscreen for inhibitors of SARS-S pseudo-typed particle cell entry (AID 1479150; calls by dose curve)

| SMILES | outcome [1] | outcome [2] | outcome [3] | Potency [4] | Potency [5] | Potency [6] | Potency [7] | Potency [8] |
| --- | --- | --- | --- | --- | --- | --- | --- | --- |
| CCC1(C2=NCCN2)Cc2ccccc2O1 (stereo not given) | inactive | inactive | inactive | inactive | – | – | – | – |
| N[C@@H](Cc1ccc(N(CCCl)CCCl)cc1)C(=O)O | inactive | – | – | – | 31.6 µM (active) | inactive | inactive | inactive |
| CC(C)=CCOc1c2occc2cc2ccc(=O)oc12 | inactive | inactive | inactive | inactive | – | – | – | – |
| COc1ccccc1N1CCNCC1 | inactive | inactive | inactive | inactive | – | – | – | – |
| NCC1(CC(=O)O)CCCCC1 | inactive | inactive | inactive | inactive | inactive | inactive | inactive | inactive |
| CC(CCc1ccccc1)NC(C)C(O)c1ccc(O)cc1 (stereo not given) | inactive | inactive | inactive | inactive | inactive | – | inactive | inactive |
| Nc1ccncc1 | inactive | inactive | inactive | inactive | inactive | inactive | inactive | inactive |
| OCCOc1ccccc1 | inactive | – | – | inactive | inactive | inactive | inactive | inactive |
| C=C1C[C@@H]2[C@H](CC[C@]3(C)C(=O)CC[C@@H]23)[C@@]2(C)C=CC(=O)C=C12 | inactive | – | – | inactive | – | inactive | inactive | inactive |
| N[C@@H]1C[C@H]1c1ccccc1 | inactive | – | – | inactive | inactive | inactive | inactive | inactive |
| C=C1CC[C@@]2(O)[C@H]3Cc4ccc(O)c5c4[C@@]2(CCN3CC2CC2)[C@H]1O5 | inactive | – | – | inactive | – | inactive | inactive | inactive |
| FC(F)(F)c1cccc(C2=CCN(CCc3ccc4ccccc4c3)CC2)c1 | inactive | – | – | inactive | inactive | inactive | inactive | inactive |
| CC1OC(C)OC(C)O1 (stereo not given) | inactive | – | – | inactive | – | – | – | – |
| CCOC(=O)C1(c2ccccc2)CCN(CCC(C#N)(c2ccccc2)c2ccccc2)CC1 | inactive | – | – | inactive | – | – | – | – |
| CCCC1CCCCN1 (stereo not given) | inactive | – | – | inactive | – | inactive | inactive | inactive |
| CN1CCN(C(=O)O[C@H]2c3nccnc3C(=O)N2c2ccc(Cl)cn2)CC1 | inactive | – | – | inactive | inactive | inactive | inactive | inactive |
| COc1ccc2c(c1OC)CN1CCc3cc4c(cc3C1C2)OCO4 (stereo not given) | inactive | – | – | inactive | – | – | – | – |
| Clc1cccc(N2CCNCC2)c1 | inactive | – | – | inactive | – | – | – | – |
| C[C@]12C/C(=C/O)C(=O)C[C@@H]1CC[C@@H]1[C@@H]2CC[C@@]2(C)[C@H]1CC[C@]2(C)O | inactive | – | – | inactive | – | – | – | – |

| SMILES | outcome [1] | outcome [2] | outcome [3] | Potency [4] | Potency [5] | Potency [6] | Potency [7] | Potency [8] |
| --- | --- | --- | --- | --- | --- | --- | --- | --- |
| Cc1ccc(-c2nc3ccc(C)cn3c2CC(=O)N(C)C)cc1 | inactive | – | – | inactive | – | – | – | – |
| CC[N+](CC)(CC)CC | inactive | – | – | inactive | – | – | – | – |
| Cn1c(CCCC(=O)O)nc2cc(N(CCCl)CCCl)ccc21 | inactive | – | – | inactive | – | inactive | – | inactive |
| CC(C)(C)NCC(O)c1cc(Cl)c(N)c(Cl)c1 (stereo not given) | inactive | – | – | inactive | inactive | inactive | inactive | inactive |
| COc1ccc(Cc2nccc3cc(OC)c(OC)cc23)cc1OC | inactive | – | – | inactive | 14.1 µM (active) | – | – | – |
| CC(C)NCC(O)c1ccccc1Cl (stereo not given) | inactive | – | – | inactive | inactive | inactive | inactive | inactive |
| CCN(CC)CCN1C(=O)CN=C(c2ccccc2F)c2cc(Cl)ccc21 | inactive | – | – | inactive | – | – | – | – |
| CC(C)(C)CC(C)(C)c1ccc(O)cc1 | inactive | – | – | inactive | inactive | inactive | inactive | – |
| O=C(O)c1ccc2[nH]cc(CCCCN3CC=C(c4ccccc4)CC3)c2c1 | inactive | – | – | inactive | – | – | – | – |
| CN1C(=S)CN=C(c2ccccc2)c2cc(Cl)ccc21 | inactive | – | – | inactive | – | – | – | – |
| CC(=O)Nc1cc([As](=O)(O)O)ccc1O | inactive | – | – | inactive | inactive | inactive | inactive | inactive |
| Clc1ccc(CCC(Cn2ccnc2)Sc2c(Cl)cccc2Cl)cc1 (stereo not given) | inactive | – | – | inactive | – | inactive | – | inactive |
| O=[N+]([O-])c1cc([As](=O)(O)O)ccc1O | inactive | – | – | inactive | inactive | inactive | inactive | inactive |
| C=C(C)[C@H]1Cc2c(ccc3c2O[C@@H]2COc4cc(OC)c(OC)cc4[C@@H]2C3=O)O1 | inactive | – | – | 0.316 µM (active) | inactive | – | inactive | – |
| c1ccc2c(c1)Nc1ccccc1S2 | inactive | – | – | inactive | – | inactive | inactive | inactive |
| C=CCN1CC[C@]23c4c5ccc(O)c4O[C@H]2C(=O)CC[C@@]3(O)[C@H]1C5 | inactive | – | – | inactive | inactive | inactive | inactive | inactive |
| CC1NCCOC1c1ccccc1 (stereo not given) | inactive | – | – | inactive | – | – | – | – |
| C#CCN(C)[C@H](C)Cc1ccccc1 | inactive | – | – | inactive | inactive | inactive | inactive | inactive |
| C[C@H]1O[C@@H](O[C@H]2[C@@H](O)C[C@H](O[C@H]3[C@@H](O)C[C@H](O[C@H]4CC[C@@]5(C)[C@H](CC[C@@H]6[C@@H]5CC[C@]5(C)[C@@H](C7=CC(=O)OC7)CC[C@]65O)C4)O[C@@H]3C)O[C@@H]2C)C[C@H](O)[C@@H]1O | inactive | – | – | – | inactive | – | inactive | – |
